Here are results for 36 compounds from PubChem BioAssay (EPA / NIEHS).

The target of test [1] is Cellular tumor antigen p53 (Homo sapiens) (UniProt P04637). The test is described as follows: TOX21_p53_BLA_p2_ratio: Tox21 HCT-116 p53 Agonism Beta-lactamase Assay, Ratio, Phase 2 (AID 2283592). The essentials:
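HCT116 cells carrying a p53-responsive beta-lactamase reporter were plated, incubated 5 h at 37C, then dosed with compounds in DMSO (217-fold dilution) for 16 h. CCF4-AM substrate was added for 2 h at room temperature; the 460/530 nm emission ratio gave gain-of-signal activity relative to DMSO.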

Test [2] can be described thus: TOX21_p53_BLA_p3_viability: Viability Assessment in the Tox21 HCT-116 p53 Agonism Beta-lactamase Assay, Phase 3 (AID 2283593).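 Note: cells exposed to compound for 16 h before reading.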 In a few lines: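 Cellular ATP was quantified by CellTiter-Glo luminescence, read after 30 min at room temperature. Beforehand, HCT116 cells (4000/well) received compound 5 h post-seeding, 217-fold diluted from DMSO, then incubated 16 h at 37C.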

A short description of test [3]: TOX21_p53_BLA_p2_viability: Viability Assessment in the Tox21 HCT-116 p53 Agonism Beta-lactamase Assay, Phase 2 (AID 2283591).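 Note: compound exposure lasted 16 h at 37 °C; actives lower the ATP signal meaning cytotoxicity.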 In a few lines: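 Cytotoxicity readout: CellTiter-Glo ATP luminescence, 30 min at room temperature, after the beta-lactamase read. Cells were HCT116 exposed 16 h at 37C to compounds pin-transferred at 217-fold dilution from DMSO stocks.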

The target of test [4] is Cellular tumor antigen p53 (Homo sapiens) (UniProt P04637). The test is described as follows: TOX21_p53_BLA_p5_ratio: Tox21 HCT-116 p53 Agonism Beta-lactamase Assay, Ratio, Phase 5 (AID 2283599). In a few lines: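 Beta-lactamase reporter ratio (blue 460 nm over green 530 nm, 405 nm excitation) after 2 h CCF4-AM loading, in HCT-116 cells exposed 16 h at 37 C to compounds pinned at 217-fold dilution. Increases relative to DMSO baseline scored.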

Test [5] in a line: TOX21_p53_BLA_p5_viability: Viability Assessment in the Tox21 HCT-116 p53 Agonism Beta-lactamase Assay, Phase 5 (AID 2283600). In a few lines: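 Cells were plated at 4000/well, rested 5 h at 37C, then given compounds in DMSO (217-fold dilution) for 16 h at 37C, 5% CO2. Following the CCF4-AM beta-lactamase read, CellTiter-Glo was added and luminescence was read after 30 min at room temperature.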

Test [6] has as its target Cellular tumor antigen p53 (Homo sapiens) (UniProt P04637). The test is described as follows: TOX21_p53_BLA_p4_ratio: Tox21 HCT-116 p53 Agonism Beta-lactamase Assay, Ratio, Phase 4 (AID 2283601). The essentials:
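Signal is the blue/green (460nm/530nm) ratio of cleaved versus uncleaved CCF4-AM substrate, read after 2 h substrate loading. Cells were HCT116 carrying the p53-responsive beta-lactamase reporter, dosed 16 h at 37C, 5% CO2; CellTiter-Glo measured in parallel.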

Test [7] has the same target. The test is described as follows: TOX21_p53_BLA_p3_ratio: Tox21 HCT-116 p53 Agonism Beta-lactamase Assay, Ratio, Phase 3 (AID 2283596). In a few lines:
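HCT116 p53-bla cells (4000/well) given compound in DMSO (217-fold dilution) after 5 h, incubated 16 h at 37C. CCF4-AM substrate 2 h at room temperature; 460/530 nm emission ratio, gain fitted against DMSO.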

A short description of test [8]: TOX21_p53_BLA_p4_viability: Viability Assessment in the Tox21 HCT-116 p53 Agonism Beta-lactamase Assay, Phase 4 (AID 2283597).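 Note: hits lower the luminescence signal meaning cytotoxicity.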 In a few lines: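 HCT116 p53-bla cells (4000/well) rested 5 h at 37C, then received compounds in DMSO (217-fold dilution) for 16 h at 37C, 5% CO2. CellTiter-Glo was added after the CCF4-AM read, and luminescence was read after 30 min at room temperature.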

“And” between values parts separate entries of the source, which are not always exact repeats. Equal values may be shown once. Inconclusive results are not listed. A structure can be active in one record and inactive in another. The source made the active and inactive calls. Rule for the calls: active = hit-call score of the fitted dose curve at least 0.9, where 1 is the maximum; inconclusive = response in the unintended direction; inactive = score below 0.9.

Sequence of Cellular tumor antigen p53 (Homo sapiens) (P04637 whole entry, looked up): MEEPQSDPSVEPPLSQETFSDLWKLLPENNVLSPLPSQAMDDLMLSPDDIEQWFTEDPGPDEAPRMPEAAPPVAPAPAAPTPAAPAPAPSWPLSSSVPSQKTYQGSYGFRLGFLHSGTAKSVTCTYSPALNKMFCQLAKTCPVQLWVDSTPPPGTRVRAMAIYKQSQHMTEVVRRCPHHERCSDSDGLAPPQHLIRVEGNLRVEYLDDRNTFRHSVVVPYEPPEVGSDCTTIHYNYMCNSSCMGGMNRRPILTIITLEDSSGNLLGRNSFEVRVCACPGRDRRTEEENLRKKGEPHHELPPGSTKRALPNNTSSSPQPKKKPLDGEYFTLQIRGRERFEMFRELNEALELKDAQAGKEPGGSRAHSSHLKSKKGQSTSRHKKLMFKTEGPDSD

Consider `C=C(C)C(=O)OC(C)C`, for which the result in test [1] and in test [2] was inactive.
As for `CC(C)CNCC(C)C`, the compound was classed as inactive in test [3], in test [4], in test [5] and in test [6].
Regarding `CC(C)CC(O)CC(C)C`, the compound was classed as inactive in test [3] and in test [5].
Take `CSSc1ccoc1C`: the outcome in test [1] and in test [2] was inactive. Besides, the AC50 in test [7] was 40.4 µM (active).
In the case of `CCCC(=O)Nc1c(I)cc(I)c(CC(CC)C(=O)O)c1I` (centres undefined), the outcome in test [1] was inactive.
In the case of `O=C(O)c1ccc(Cl)cc1Cl`, the outcome in test [3], in test [4] and in test [6] was inactive.
Regarding `CC(O)Cn1cnc2c1c(=O)n(C)c(=O)n2C` (centres undefined), the outcome in test [3] and in test [6] was inactive.
With `O=[N+]([O-])c1ccc(F)c(Cl)c1`, the result in test [1] and in test [2] was inactive.
`Nc1ccc(S(=O)(=O)O)cc1`: the outcome in test [1], in test [2] and in test [7] was inactive.
With `COC(=O)C[C@](O)(CCCC(C)(C)O)C(=O)O[C@@H]1C(OC)=CC23CCCN2CCc2cc4c(cc2[C@H]13)OCO4` (some centres undefined), the AC50 was 20.2 nM (active) in test [1]; 45.4 nM (active) and 43.1 nM (active) in test [7]; 0.014 µM (active) in test [8]; 0.0379 µM (active) in test [4]. The outcome in test [1], in test [2], in test [4] and in test [5] was inactive.
Regarding `CSc1ccc(C(=O)c2[nH]c(=O)[nH]c2C)cc1`, the compound was classed as inactive in test [3], in test [4], in test [5] and in test [6].
As for `Clc1ccnc(Cl)n1`, the result in test [1] and in test [2] was inactive.
Take `COc1cc(N)c(Cl)cc1C(=O)NC1CCN(Cc2ccccc2)CC1`: the compound was classed as inactive in test [3] and in test [5].
On to `OC(CN1CCCCC1)c1cc(-c2ccccc2)on1` (centres undefined), for which the compound was called inactive in test [3] and in test [6].
As to `C[C@H](N)[C@H](O)c1cccc(O)c1`, the outcome in test [1] and in test [2] was inactive.
For `Nc1cc(C(=O)O)ccc1Cl`, the result in test [1] and in test [2] was inactive.
On to `COc1cc2c(cc1O)CCN[C@]21CS[C@@H]2c3c(OC(C)=O)c(C)c4c(c3[C@H](COC1=O)N1[C@@H]2[C@H]2c3c(cc(C)c(OC)c3O)C[C@@H]([C@@H]1O)N2C)OCO4`, for which, in test [1], the AC50 is 1.74 nM (active) and the outcome was inactive.
In the case of `CCCCC(=O)N(C)C`, the outcome in test [3], in test [4] and in test [6] was inactive.
As for `CC(=O)O[C@H]1C[C@@H]2CC[C@@H]3[C@H](CC[C@@]4(C)[C@H]3C[C@H](N3CC[N+](C)(C)CC3)[C@@H]4OC(C)=O)[C@@]2(C)C[C@@H]1N1CC[N+](C)(C)CC1`, the compound was called inactive in test [3], in test [4], in test [5] and in test [6].
For `CCOC(=O)CC(C)=O`, the call in test [3] and in test [5] was inactive.
Turning to `NS(=O)(=O)c1cc(C(=O)O)cc(N2CCCC2)c1Oc1ccccc1`, the call in test [3], in test [5] and in test [6] was inactive.
With `CC[N+](C)(CC)CCOC(=O)C(O)(c1ccccc1)C1CCCCC1` (centres undefined), the call in test [3] and in test [5] was inactive.
For the compound `NCCc1ccc(O)c(O)c1`, the outcome in test [1], in test [2], in test [7], in test [8], in test [4] and in test [5] was inactive.
Turning to `CC(C)(C)C(=O)OCOC(=O)[C@@H]1N2C(=O)[C@@H](N=CN3CCCCCC3)[C@H]2SC1(C)C`, the outcome in test [1], in test [2], in test [7], in test [8], in test [4] and in test [5] was inactive. Moreover, the outcome in test [6] was inactive.
For `CCCCCCCCCCCCCCN(C)C`, the outcome in test [1], in test [2], in test [7], in test [8] and in test [4] was inactive.
On to `CCCCN1CCCC[C@H]1C(=O)Nc1c(C)cccc1C`, for which the result in test [1], in test [2], in test [7], in test [8], in test [4] and in test [5] was inactive.
For `O=C(Cn1cnnn1)N[C@@H]1C(=O)N2C(C(=O)O)=C(CSc3nncs3)CS[C@H]12`, the result in test [1], in test [2], in test [7], in test [8], in test [4] and in test [5] was inactive.
With `Cc1ccc2c(c1[N+](=O)[O-])C(=O)c1ccccc1C2=O`, the AC50 in test [1] was 22500 nM (active); in test [4] it was 20.3 µM (active); in test [6] it was 25.7 µM (active). The call in test [2], in test [7], in test [8] and in test [5] was inactive.
For the compound `CCC1OC(=O)C[C@@H](O)[C@H](C)[C@@H](O[C@@H]2O[C@H](C)C[C@H](N(C)C)[C@H]2O)[C@@H](CC=O)C[C@@H](C)C(=O)/C=C/[C@]2(C)OC2C1C` (some centres undefined), the result in test [1], in test [2], in test [7], in test [8], in test [4] and in test [6] was inactive. For the same compound, the AC50 was 35 µM (active) in test [4] and 27.1 µM (active) in test [6].
With `C[N+](C)(CCOc1ccccc1)Cc1cccs1`, the result in test [1], in test [2], in test [7], in test [8], in test [4] and in test [5] was inactive. For the same compound, the outcome in test [6] was inactive.
On to `CC1(C)O[C@H]2CC(=O)OC[C@]23[C@H]2CC[C@@]4(C)[C@H](c5ccoc5)OC(=O)[C@H]5O[C@]54[C@]2(C)C(=O)C[C@@H]13`, for which the result in test [1], in test [2], in test [7], in test [8], in test [4] and in test [5] was inactive. Moreover, in test [6], the result was inactive.
As to `Cc1c(N)cccc1Cl`, the result in test [1], in test [2], in test [7], in test [8], in test [4] and in test [5] was inactive.
For `CC1(CN2CCC(n3c(=O)[nH]c4ccccc43)CC2)OCc2ccccc2-n2cccc21` (centres undefined), the result in test [1], in test [2], in test [7], in test [4], in test [5] and in test [6] was inactive. Also, the AC50 in test [8] is 33.3 µM (active).
For the compound `O=C(O)O`, the outcome in test [1], in test [2], in test [7], in test [8], in test [4] and in test [5] was inactive.
Turning to `CC1(C)[C@@H]2CC[C@@]1(C)[C@H](OC(=O)CSC#N)C2`, the outcome in test [1], in test [2], in test [7], in test [8] and in test [4] was inactive.
In the case of `O=C(Cl)c1cc(Cl)cc(Cl)c1`, the result in test [1], in test [2], in test [7], in test [8], in test [4] and in test [5] was inactive.

As a reminder, the AC50 is the concentration at which the activity in the assay is half-maximal.
